Where “and” joins values, the source holds several entries; their conditions need not be identical. Equal entries are not always repeated. Results filed as inconclusive are left out. A structure can be active in one record and inactive in another. Unmarked numbers belong to inactive results. Calls of active or inactive are those of the source. Calls follow the shape of the dose curve; as a rule, active = well fitted activation curve with a large enough effect; inconclusive = small, poorly fitted or top-dose-only effect; inactive = no such curve, though single readings can be large or run the other way.
Potency is read from the fitted curve at half-maximal effect.

Cellular tumor antigen p53 (Homo sapiens), sequence (P04637 whole entry, looked up): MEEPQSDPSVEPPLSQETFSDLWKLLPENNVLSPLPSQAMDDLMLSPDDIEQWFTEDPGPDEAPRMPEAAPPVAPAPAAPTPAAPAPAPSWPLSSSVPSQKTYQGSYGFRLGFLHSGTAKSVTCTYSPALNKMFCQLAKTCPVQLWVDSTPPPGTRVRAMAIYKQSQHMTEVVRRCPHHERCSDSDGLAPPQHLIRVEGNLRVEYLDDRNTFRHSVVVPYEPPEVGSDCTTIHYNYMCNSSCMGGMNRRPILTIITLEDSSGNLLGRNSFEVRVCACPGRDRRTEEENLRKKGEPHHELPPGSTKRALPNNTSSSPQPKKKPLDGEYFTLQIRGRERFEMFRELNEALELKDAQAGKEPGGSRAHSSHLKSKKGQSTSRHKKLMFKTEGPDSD

The test concerns the target Cellular tumor antigen p53 (Homo sapiens) (UniProt P04637). The test is described as follows: Primary qHTS for small molecule compounds that upregulate eGFP-tagged delta133p53alpha (in N-terminal) cells. (AID 2060322). Also: nearly all actives have a fitted effect of over 75% in size.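 As to activation: cells pre-induced with doxycycline then dosed without doxycycline; series mostly up to about 56 µM; 0% = DMSO vehicle and 100% = reference activator.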 Conditions: NCI-H358 eGFP-delta133p53alpha fluorescence, 24 h; activation: hits give high values. From the text: Assay Development and Screening Technology
National Center for Advancing Translational Sciences (NCATS),
National Institute of Health (NIH), Rockville, Maryland
Cellular senescence (CS) is one of the hallmarks of aging and age-related diseases. Senescent cells are characterized by an irreversible growth arrest, an increase in senescence-associated beta-galactosidase (SA-beta-gal) activity and p16INK4a expression, an activation of the DNA damage response pathways, and the emergence of a senescence-associated secretory phenotype (SASP).
Delta133p53alpha, a human/primate-specific p53 protein isoform, delays or inhibits the induction of CS and SASP in various types of human cells, including progeria-derived fibroblasts, primary normal astrocytes, and CD8+ T lymphocytes. Induction of delta133p53alpha with small molecule compounds may provide therapeutic opportunities for inhibition of senescence/SASP-associated pathologies in progeria syndromes, astrocyte-mediated neuroprotection in neurodegenerative diseases, and possibly prevention and treatment of a wider range of senescence- and aging-associated diseases.
Here we report the development and validation of a cell-based quantitative high throughput screening (qHTS) assay in 1,536-well format. This qHTS assay uses the NCI-H358 cell line with doxycycline-inducible expression of enhanced green fluorescent protein (eGFP)-tagged delta133p53alpha, which allows efficient and highly quantitative measurement of the protein levels.
PROTOCOL TABLE (as described by Inglese J, Shamu CE and Guy RK. 2007)
SEQUENCE No. (e.g., 1, 2, 3, etc.); […] (e.g., Cells, Incubation, Reagent, etc.); VALUE; DESCRIPTION.
1; Cells; 4uL; 800 doxycycline treated cells / well in doxycycline-free media, 1536-well black, clear-bottom low base Aurora microplates.
2; Compounds; 23 nL; Kalypsis pin tool (Wako) equipped with 1536-well pin heads, 5-azacytidine positive control.
3; Incubation; 24 hr; 37C, 5% CO2; 95% relative humidity.
4; Aspiration; 1x; BioTek EL406 washer dispenser (Agilent).
5; Fixing; 3.5% paraformaldehyde, BioTek EL406 washer dispenser (Agilent).
6; Washing; 1x PBS; BioTek EL406 washer dispenser (Agilent).
7; Nuclei staining; 1:1000 dilution of Hoechst 33342 (Thermofisher), BioTek EL406 washer dispenser (Agilent).
8; Incubation; 20 min; in the dark at room temperature.
9; Washing; 2x, 1x PBS (ThermoFisher), BioTek EL406 washer dispenser (Agilent).
10; Reagent; 10 uL; 1x PBS per well, sealed with clear adhesive tape.
NOTES (numbers refer to sequence numbers above).
1. NCI-H358 cells expressing eGFP-tagged delta133p53alpha were grown in T75 culture flasks and treated with doxycycline for 24h, at 10 ng/ml for eGFP-D133p53a cells (N-terminal cell) and 100 ng/ml for D133p53a-eGFP cells (C-terminal cells). Cells were trypsinized, counted using a Counted 3 Automated Cell Counter (Thermo Fisher), and diluted to a concentration of 200,000 cells/ml. A Multidrop Combi Reagent Dispenser (ThermoFisher) was used to dispense 800 cells/well in […] of doxycycline-free media, into 1536-well black/clear bottom low base plates (AuroraMicroplates).
2. After plating cells, 23 nl of compound library, DMSO vehicle control or positive control (5-azacytidine) were transferred by Pin Tool (Wako). The plate map layout was the same for each plate: (column 1) non-doxycycline treated cells + DMSO vehicle control; (column 2) doxycycline treated cells + DMSO vehicle control baseline; (column 3) doxycycline treated cells + positive control 57.5 uM final concentration 5-azacytidine; (column 4) doxycycline treated cells + serial dilution of 5-azacytidine, 16-point 1:2 titration spanning 1.8 nM to […] final concentration; (columns 5-48) doxycycline treated cells + titration of library compounds.
3. Cells were incubated at 37 °C, 5 % CO2, 95% RH with breathable metal lid for 24h.
4-10. […] After two washes, 10 ul of 1X PBS (Thermo Fisher) was dispensed to each well. Clear adhesive plate seals (VWR) were applied and plates stored at 4 °C.
11. […]
(In qHTS, concentration-response curves come from the screen itself.)
On to `CC(Cc1ccc2c(c1)OCO2)NO` (stereo not given), for which the activation is -3.95%.
Same read-out and setting: for `N[C@@H](Cc1ccc(N(CCCl)CCCl)cc1)C(=O)O` the value was 29.4%.
On the same count and under the same terms, the result for `C=CC[C@]1(O)CC[C@H]2[C@@H]3CCC4=CC(=O)CCC4=C3C=C[C@@]21C` reads -4.18%; that for `N#Cc1nn(-c2c(Cl)cc(C(F)(F)F)cc2Cl)c(N)c1S(=O)C(F)(F)F` (stereo not given), -2.51%.
On the same count and under the same terms, for `C=CCC1([C@H](C)CCC)C(=O)NC(=O)NC1=O` the value was 7.34%.
Regarding `NC(=O)OCCCc1ccccc1`, the activation is -0.565%.
On to `CC(Cc1ccccc1)NCCn1cnc2c1c(=O)n(C)c(=O)n2C` (stereo not given), for which the activation was 9.6%.
On the same count and under the same terms, for `CNCCc1ccc(O)c(O)c1` the value was -26.5%; for `NCc1cccnc1`, 6.21%; for `CC(=O)NBr`, -8.24%.
Same read-out and setting: for `CN1C(=O)[C@@H](Cc2c[nH]c3ccccc23)N=C(c2ccccc2F)c2ccccc21` the value was 15.8%.
Turning to `COC1CCCC(C)OC(=O)Cc2cc(O)cc(O)c2C(=O)C1` (stereo not given), the Potency was 16.6 µM (active).
Regarding `CN=C(NS(=O)(=O)c1ccc(Cl)cc1)N1C[C@H](c2ccccc2)C(c2ccc(Cl)cc2)=N1`, the activation is 1.91%.
Still for that read-out and setting: the result for `COC1=CC(C)=C[C@@H](C)[C@@H](O)[C@@H](C)CC(C)=CC=C[C@H](OC)[C@H]([C@@H](C)[C@@H](O)[C@H](C)[C@@]2(O)C[C@@H](O)[C@H](C)[C@@H](C(C)C)O2)OC1=O` reads 6.87%; that for `C[C@]12CC[C@H]3[C@@H](CCC4=CC(=O)CC[C@@]43C)[C@H]1CC[C@H]2OC(=O)CCC1CCCC1`, 28.3%; that for `O=C(N1CCOCC1)N1CCN(c2ccc(Cl)cc2)CC1`, 10%.
The same measure, in the same setting: for `c1ccc2c(c1)sc1ccccc12` the value was -5.02%.
Regarding `C[N+]1(C)C2CCC1CC(OC(=O)C(CO)c1ccccc1)C2` (stereo not given), the activation is -2.46% and -16.7%.
Turning to `O=C(N[C@@H](COc1ccc2[nH]c(=O)[nH]c2c1)c1ccccc1)c1cccn(Cc2ccc(F)c(F)c2)c1=O`, the Potency is 30.6 µM (active).
As for `CO[C@H]1CCC(O[C@H]2C[C@H]([C@]3(C)CC[C@]4(C[C@H](O)[C@@H](C)[C@@H]([C@@H](C)C=C(C)C(=O)[C@H](C)C[C@H](C)C(=O)O)O4)O3)O[C@]3(O[C@@H]([C@H]4O[C@@](O)(CO)[C@H](C)C[C@H]4C)C[C@H]3C)[C@H]2C)O[C@H]1C` (stereo not given in full), the activation was 20.4%.
On the same count and under the same terms, for `NC(=O)COc1c(F)cc(SCCNS(=O)(=O)c2ccccc2)cc1F` the value was -8.4%.
Still for that read-out and setting: the result for `N#C[C@H](O[C@@H]1O[C@H](CO[C@@H]2O[C@H](CO)[C@H](O)[C@H](O)[C@H]2O)[C@H](O)[C@H](O)[C@H]1O)c1ccccc1` reads 6.64%; that for `C=CCC1=C(C)C(OC(=O)C2C(C=C(C)C)C2(C)C)CC1=O` (stereo not given), 18.6%.
`CC(=O)C1CCC2C3CCC4C[C@@H](O)CCC4(C)C3CCC12C` (stereo not given in full): the activation was -2.33%.
The same measure, in the same setting: the result for `CN1CC[C@@]2(C)c3cc(OC(=O)Nc4ccccc4)ccc3N(C)[C@@H]12` reads 26.7%; that for `CCC1C2CC3C4N(C)c5ccccc5C45CC(C2C5O)N3C1O` (stereo not given), 9.82%; that for `CCOC(=O)C(c1c(O)c2ccccc2oc1=O)c1c(O)c2ccccc2oc1=O`, -3.95%.
For `O=C1Nc2ccc3ncsc3c2/C1=C/c1cnc[nH]1`, the Potency is 2.39 µM (active).
Take `C=C1[C@@H](C)[C@H]2[C@H](Cc3ccccc3)NC(=O)[C@]23[C@H](OC(C)=O)/C=C/[C@](C)(O)C(=O)[C@@H](C)C/C=C/[C@H]3[C@@H]1O`: the activation is -8.04%.
On to `CC1=C2C(=O)C3[C@@H](CC=C4C[C@@H](O)CC[C@@]43C)[C@@H]2CC[C@]12O[C@@H]1C[C@H](C)CN[C@H]1[C@H]2C` (stereo not given in full), for which the activation is 4.58%.
Still for that read-out and setting: for `Oc1ccc2c(c1)C13CCCC[C@H]1[C@@H](C2)N(CC1CCC1)CC3` the value was 12.3%; for `C=C(C)[C@@H]1[C@H]2OC(=O)[C@H]1[C@]1(O)C[C@H]3O[C@]34C(=O)O[C@H]2[C@]14C`, 4.33%.
Turning to `CCC(=O)C(CCN(C)C)(c1ccccc1)c1ccccc1`, the Potency is 13.8 µM (active).
For `C=C[C@H]1[C@H](O[C@@H]2O[C@H](CO)[C@@H](O)[C@H](O)[C@H]2O)OC=C2C(=O)OCC[C@H]21`, the activation was 6.11%.
On the same count and under the same terms, the result for `C=C[C@@H]1CN2CCC1C[C@H]2[C@H](O)c1ccnc2ccccc12` (stereo not given in full) reads -4.83%.
With `CN(C)[C@@H]1C(=O)C(C(N)=O)=C(O)[C@@]2(O)C(=O)C3=C(O)c4c(O)cccc4[C@@](C)(O)[C@H]3C[C@@H]12`, the Potency is 21.9 µM (active) and the activation is -14.3%.
Take `CC=C(C)C(=O)O[C@H]1C(C)=C2[C@@H]3OC(=O)[C@@](C)(O)[C@@]3(O)[C@@H](OC(=O)CCC)C[C@](C)(OC(C)=O)[C@@H]2[C@@H]1OC(=O)CCCCCCC`: the activation is -0.0676%.
Same read-out and setting: for `N#C[C@@H](O[C@@H]1O[C@H](CO[C@@H]2O[C@H](CO)[C@@H](O)[C@H](O)[C@H]2O)[C@@H](O)[C@H](O)[C@H]1O)c1ccccc1` the value was -19.6%.
On the same count and under the same terms, the result for `Cc1cc(C(=O)CN2CCCC2)c(C)n1-c1ccc(F)cc1` reads 10% and -5.25%.

Source of the values: PubChem BioAssay (NCATS).
